Results on 27 sequences are retold here after the supplement of paper PMC10681739.

Assay [1] addresses T1, ETS1 (UniProt P14921).
T1 sequence: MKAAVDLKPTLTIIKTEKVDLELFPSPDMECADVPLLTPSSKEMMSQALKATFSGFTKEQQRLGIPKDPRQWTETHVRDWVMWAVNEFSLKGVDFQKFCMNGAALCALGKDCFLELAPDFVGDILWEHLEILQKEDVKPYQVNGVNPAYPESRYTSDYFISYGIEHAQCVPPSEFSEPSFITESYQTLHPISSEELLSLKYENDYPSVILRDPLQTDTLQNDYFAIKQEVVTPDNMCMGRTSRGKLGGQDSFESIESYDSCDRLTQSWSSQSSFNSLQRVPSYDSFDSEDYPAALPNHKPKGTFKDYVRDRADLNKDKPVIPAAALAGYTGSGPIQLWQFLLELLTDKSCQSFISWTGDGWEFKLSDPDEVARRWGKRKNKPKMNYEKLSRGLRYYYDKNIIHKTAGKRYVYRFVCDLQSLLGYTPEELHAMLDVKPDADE
The experiment in a line: ETS1 binding intensity (PBM fluorescence), ETS1 alone (arbitrary fluorescence units); higher = stronger binding. Conditions: ETS1 concentration 1 nM; RUNX1 concentration 0 nM.

For assay [2], the target named is T1, ETS1. The experiment in a line: ETS1 binding intensity (PBM fluorescence) in presence of RUNX1, normalised to ETS1-only experiment (arbitrary fluorescence units); higher = stronger binding. The note with it: ETS1 concentration 1 nM; RUNX1 concentration 25 nM.

On to ACGTCTTTATTTATCCTGTGGCTTCCCGACCCCCAC, for which the ETS1 binding intensity with ETS1 [1] was 537; in the assay with ETS1 [2], 576.

Consider AGGGTGTACTCGGAAGTTTCGAGTGGTTGCTTGGTT, for which the results for the ETS1 binding intensity with ETS1 [1] and with ETS1 [2] were 451 and 513, respectively.

Turning to TGCGCCGGAAGTGCATGAGCTGCCGATGTGGTGCTT, the values for the ETS1 binding intensity in the assay with ETS1 [1] and in the assay with ETS1 [2] were 4760 and 5410, respectively.

For GAAACTTCTCAAGGAAATAGCTGTGGTAAACAATAC, the results for the ETS1 binding intensity in the assay with ETS1 [1] and with ETS1 [2] were 725 and 1730, respectively.

On to TGGTCCACCCGGCGGAACTCGCGGTCCCGGCAGGCA, for which the ETS1 binding intensity in the assay with ETS1 [1] stood at 520; with ETS1 [2] it was 397.

As for GTCGGGAAGTAGGCGGGGTGACGTGTGGTTGACGAG, the results for the ETS1 binding intensity with ETS1 [1] and with ETS1 [2] were 426 and 546, respectively.

Take GATCTGCTTGGCTTCCTGTGGTCGCTGACTCACAGT: the ETS1 binding intensity with ETS1 [1] worked out at 905; with ETS1 [2], 1010.

On to CCCGGACCGTTTCCGTGCTGTGGTCCCGGGTTCTGG, for which the values for the ETS1 binding intensity in the assay with ETS1 [1] and with ETS1 [2] were 443 and 412, respectively.

On to ACCAAACGTCACATCCGCGGTGCTGCTGTAATCCCA, for which the ETS1 binding intensity in the assay with ETS1 [1] turned out to be 470; with ETS1 [2], 389.

Consider GACTGCGCCGGACGCGCCAGCCCTGCGGGATGACGT, for which the ETS1 binding intensity in the assay with ETS1 [1] was 650; with ETS1 [2], 801.

Turning to ACCCAGGGGACTTCCTGGCTCAGTGCCACAACCCAG, the ETS1 binding intensity is 545 with ETS1 [1] and 393 in the assay with ETS1 [2].

Take GGCTTTTCCGGGATCCCTTTCGCCTCATCACCGCAG: the figures for the ETS1 binding intensity with ETS1 [1] and with ETS1 [2] were 522 and 301, respectively.

CTAGTTTCCTGTGGCTGCTATGACAAATGACCACAG: the ETS1 binding intensity is 403 with ETS1 [1] and 474 with ETS1 [2].

As to GGTTGCCCCCTTCCTCTCTGTGGCACACACAGACCT, the ETS1 binding intensity with ETS1 [1] was 474; with ETS1 [2] it was 345.

For the sequence AGTGTAAACACGGAAGTGGCCGCAGGGGTGGGGGAT, the ETS1 binding intensity with ETS1 [1] is 1820; with ETS1 [2], 2690.

TCTACATCCTGCAGTTCTCCATTGTGGCCATTAGGT: the results for the ETS1 binding intensity with ETS1 [1] and with ETS1 [2] were 443 and 319, respectively.

Regarding GGCCGGAAAGGGTCTTGAGAGGAGGTGGTTGCCTTA, the ETS1 binding intensity with ETS1 [1] is 633; with ETS1 [2], 519.

Turning to AAAAAATGGAGGAAGTTACCTCCAGTGGTTTTGTGA, the ETS1 binding intensity in the assay with ETS1 [1] was determined as 751; in the assay with ETS1 [2], 1310.

In the case of GCATTTCTCAGAAAAGGAAGCGGTTGTGCCGGGAGG, the results for the ETS1 binding intensity in the assay with ETS1 [1] and with ETS1 [2] were 1530 and 2100, respectively.

Regarding TGTTGCACATGTTCAGGATGTGGTAGACAGCTTTCA, the ETS1 binding intensity with ETS1 [1] was found to be 1410; with ETS1 [2] it was 3040.

For GAGGTTGGGAAGTTCTTCCTTTGGTCTGACCACAGT, the ETS1 binding intensity stood at 453 in the assay with ETS1 [1] and 596 in the assay with ETS1 [2].

Turning to TAGAAAAGGAAGCAGGGTAGGTGTGGTATCTGGGTC, the values for the ETS1 binding intensity with ETS1 [1] and with ETS1 [2] were 587 and 575, respectively.

ACCGGAAGGGCGGGGGCGTGGCGAGGTACCGCAGAC: the ETS1 binding intensity with ETS1 [1] came out at 1170; in the assay with ETS1 [2], 2850.

On to GCAGGCGTGCGCTTCCGCTCCAACCCGCGCACTTCG, for which the ETS1 binding intensity in the assay with ETS1 [1] was 1110; in the assay with ETS1 [2], 1100.

AGGAGAGGATGTTGCTTGAAGGTGTGGTCTCCTCCA: the ETS1 binding intensity with ETS1 [1] stood at 549; with ETS1 [2], 462.

With GCTGTCCATTTCCGAGATGTTAATGCGGGATCTTGC, the ETS1 binding intensity in the assay with ETS1 [1] came out at 408; with ETS1 [2] it was 628.

Consider GCGGAGTGTTACGTAGGAAGTGGTTGTGACGTCATT, for which the results for the ETS1 binding intensity with ETS1 [1] and with ETS1 [2] were 1190 and 1540, respectively.
